The panel holds about 83,000 compounds, 20% with a hit somewhere; the sample as a whole holds those more often.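 The test compound was applied at a single concentration to cells in 96-well plates for 48 hours, and percent growth was recorded.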 Activity calls are given as the source filed them.

This assay has as its system A549/ATCC NSCLC. Nature of the assay: NCI-60 one-dose screen, 48 h (100 = growth as untreated, 0 = no growth, -100 = all killed). The note with it: 10 µM unless noted. Here is the method: Growth inhibition of the A549/ATCC human Non-Small Cell Lung tumor cell line is measured as a screen for anti-cancer activity. Cells are grown in 96 well plates and exposed to the test compound for 48 hours. Compounds are tested at a single concentration, which is 10^-5 M for most compounds. The reported endpoint is percent growth (GI% or GIPRCNT), where numbers from 0 - 100% represent growth inhibition, and numbers from -100% - 0 represent cell death. For example, a value of 40 represents 60% growth inhibition. A value of 0 means no net growth occurred over the course of the experiment. A value of -40 indicates 40% of cells at the beginning of the experiment died by the end of the experiment. A value of -100 means all cells are dead at the end of the experiment.
NCI-60 Human Tumor Cell Lines Screen was performed using the standard one-dose NCI protocol, which is described in more detail at https://dtp.cancer.gov/discovery_development/nci-60/default.htm.
Compounds with GIPRCNT values below 10 were considered active. Activity score was based on GIPRCNT using the following formula: […]
Score is 0 for GIPRCNT values of 100 or above, 50 for GIPRCNT values of 0, and 100 for GIPRCNT values of -100.
Consider `COc1ccc(-c2cc(-c3cccnc3)nc3sc4c(=O)n(-c5ccc(C)cc5)nnc4c23)cc1OC`, for which the growth is 102% (inactive). With `COc1ccc(/C=N\NC(=O)CN2CCN(c3cc4c(cc3F)c(=O)c(C(=O)N/N=C/c3ccc(OC)cc3)cn4C3CC3)CC2)cc1` the figure was 82.8% (inactive). With `O=C1OC2C(I)C3CC2C1C3c1ccccc1` (stereo not given) the figure was 110% (inactive); with `C/C(Cc1ccc(Cl)cc1)=C(\c1ccc(OCCN2CCCCCC2)cc1)c1ccc(OC(=O)Cc2ccccc2)cc1`, 61.3% (inactive); with `CSc1nc2sc3c(c2c(=O)n1-c1ccc(C(C)C)cc1)CCC(=O)C3`, 67.9% (inactive). Turning to `OC(c1cc(-c2ccccc2)nc2ccc(Cl)cc12)C1CCCCN1` (stereo not given), the growth is 21.7% (inactive). In the case of `O=C(/C=C/c1ccc(B(O)O)cc1)/C=C/c1ccc(B(O)O)cc1`, the growth was 41.4% (inactive). Regarding `O=C1c2cc3c(cc2-c2c1c1cc(Cl)c(Cl)cc1c(=O)n2C[C@H](O)CO)OCO3`, the growth is -47.3% (active).

In the case of `NC(=S)N/N=C/c1cc(-c2cccc(N)c2)ccn1`, the growth was 21.7% (inactive). With `Cc1ccc2c(c1)C(=O)c1c-2c(OCCCN(C)C)nc2ccccc12` the figure was -43.9% (active). In the case of `COc1ccc2nc3cc(Cl)ccc3c(N3CCN(c4nccc(Nc5ccccc5)n4)CC3)c2c1`, the growth was 65.1% (inactive).

Take `CCCCNP1(NCCCC)=NP(NCCCC)(NCCCC)=NP(NCCCC)(NCCCC)=NP(NCCCC)(NCCCC)=N1`: the growth was 0.875% (active). With `Nc1nc2c(c3ncccc13)C(c1ccc(Cl)c(Cl)c1)Cc1ncccc1-2` (stereo not given) the figure was 22.7% (inactive); with `Oc1c(Cl)cc(Cl)cc1CNc1nccnn1`, 102% (inactive).

For the compound `CCOC(=O)CC(=O)c1c(C)cc(C)cc1C`, the growth is 107% (inactive). The value for `COC1=CC(=O)C(OC)=C(OC)C1=O` was 114% (inactive). The value for `CCCCCCCCCCCCCCCCCCNC(=O)[C@H]1CSC(c2ccc(F)c(OC)c2)N1` (stereo not given in full) was -12.9% (active). The value for `CCOC(=O)C(=Cc1ccccc1F)C(=O)OCC` was 90.3% (inactive); that for `CC(=O)Oc1ccc(Nc2c3ccccc3nc3ccccc23)cc1` was -23.7% (active). Turning to `C=C1CCC2C3(C)COC(c4ccc(SC)cc4)OC3CCC2(C)C1C/C=C1/C(=O)OCC1O` (stereo not given), the growth is 83.6% (inactive). For `COc1ccc(CN2C(=O)/C(=C\c3cc(OC)c(OC)c(OC)c3)c3cc(OC)ccc32)cc1`, the growth is 3.05% (active). The value for `Cc1ccc2c(c1)n([O-])c1cc(Cl)ccc1[n+]2=O` was 98.9% (inactive); that for `COc1ccc2[nH]c(=O)c(/C=C/C(=O)c3ccc(Nc4nccc(-c5ccc6ccccc6c5)n4)cc3)cc2c1` was 97.3% (inactive). The value for `O=C(Nc1ccc(Nc2cc(Nc3ccccc3)ncn2)cc1)Nc1cc(C(F)(F)F)ccc1F` was 48.1% (inactive). With `Nc1ccc(N2CCOCC2)cc1` the figure was 110% (inactive); with `Cn1cc(-c2nc(-c3c[nH]c4ccccc34)cs2)c2cccnc21`, 34.2% (inactive). With `COc1ccc(CN(c2ccc(C)cc2)C2OC(=O)c3ccccc32)cc1OC` (stereo not given), the growth was 88.3% (inactive). `O=[N+]([O-])c1cccc(-c2nc3sccn3c2-c2ccnc(NCCNS(=O)(=O)c3ccc(C(F)(F)F)cc3)n2)c1`: the growth is 31.9% (inactive).

For `COc1ccc(C2c3ccc4ccccc4c3Oc3ncnc(N)c32)cc1` (stereo not given), the growth was 97.3% (inactive). The value for `CC/C(Cc1ccccc1)=C(/c1ccc(O)cc1)c1ccc(OCCN2CCCC2)cc1` was -59.1% (active).

For the compound `COCCOC(=O)C1=C(C)NC(=S)NC1c1ccc2c(c1)OCO2` (stereo not given), the growth was 101% (inactive). The value for `CN(C)c1ccc(/C=C\C2=[N+](C)c3ccccc3C2(C)C)cc1` was 2.47% (active).

Turning to `COc1cccc(/C=C\C(=O)c2ccccc2)c1`, the growth was 92.4% (inactive).

Regarding `CSc1[nH]c2ncnc(N)c2c1C#N`, the growth is 101% (inactive). On to `CS(=O)CCCCCN=C=S` (stereo not given), for which the growth was -0.774% (active). Take `COC(=O)[C@@H]1CC[C@]2(C)[C@H](CC[C@@H]3O[C@@]32C)[C@@]1(C)CC(=O)c1ccoc1`: the growth was 83.3% (inactive). With `CCOC(=O)C(CC)n1c(=O)c2cc(OC)c(OC)cc2c2cnc3[nH]ccc3c21` (stereo not given) the figure was 76.1% (inactive); with `COc1ccc(/C=c2/c(=O)[nH]c3nc4sc(C)c(C)c4c(=O)n23)cc1`, 79.7% (inactive). With `Cc1cc2cc3cc(C)c(N(C)C)cc3nc2cc1N(C)C` the figure was 7.53% (active); with `O=C1C(=O)N(CCCCn2cc(CO)nn2)c2ccccc21`, 104% (inactive).

(Values after PubChem BioAssay (NCI).)
